In PubChem BioAssay (NCATS):
Inconclusive results are not listed. Active and inactive are the calls of the source. Unless noted, the call rests on the fitted dose curve; in most records, active means well fitted curve in the direction sought with a large enough effect; inconclusive means small, poorly fitted or top-dose-only effect, or another doubt; inactive means no such curve, though single readings can be large; an effect the other way counts as inactive or inconclusive.

Tests used:
[1] = molecular target: Rap guanine nucleotide exchange factor 4 (Homo sapiens) (UniProt Q8WZA2); assay: Confirmatory qHTS for agonist of cAMP-regulated guanine nucleotide exchange factor 4 (EPAC2) (AID 1645884); details: EPAC2 GEF activity, Rap1B-BODIPY-GDP fluorescence; series mostly up to 154 µM;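 further: nucleotide exchange releases bodipy-GDP from Rap1 and this lowers its fluorescence; on the % scale 0 is the no-effect control and ±100 the full control effect; nearly all actives have a fitted effect of over 65% in size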
[2] = molecular target: Rap guanine nucleotide exchange factor 3 (Homo sapiens) (UniProt O95398); assay: Counterscreen qHTS for antagonist of cAMP-regulated guanine nucleotide exchange factor 3 (EPAC1) (AID 1645888); details: Rap1B-BODIPY-GDP nucleotide exchange, fluorescence; series mostly up to 154 µM;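 further: fluorescence loss as bound BODIPY-GDP is released from Rap1B; % of control where 0% means no effect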
Procedure, shortened: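 Rap1B–BODIPY-GDP (250 nM) with 50 uM GDP; compounds pin-transferred to 9.74 nM–152 uM final (activator) or from 7.32 nM upwards (inhibitor). Fluorescence Ex/Em 480/540 nm read at 5 and 30 min, then after adding cAMP or buffer, at room temperature.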

[3] = molecular target: DNA repair nuclease/redox regulator APEX1 (Homo sapiens) (UniProt P27695); assay: qHTS Validation Assay for Inhibitors of the Human Apurinic/apyrimidinic Endonuclease 1 (APE1) (AID 1705;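 further: TAMRA fluorescence gain over two minutes as APE1 cuts a quenched THF abasic duplex; on the % scale 0 is the no-effect control and ±100 the full control effect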); details: purified APE1 endonuclease activity, fluorescence, titration; series mostly up to 57.1 µM
Procedure, shortened: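 Human APE1 was preincubated with compound for 15 min at room temperature, then 50 nM (final) THF-abasic double-stranded DNA substrate bearing 5'-TAMRA and 3'-BHQ-2 was added. Incision-driven fluorescence rise (ex 525/em 598 nm) was read kinetically.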

[4] = molecular target: Ferritin light chain (Equus caballus) (UniProt P02791); assay: qHTS Validation Assay for Identification of Novel General Anesthetics (AID 2323); details: horse apoferritin, anesthetic-site fluorescent probe displacement; series mostly up to 76.9 µM; further: potency means the concentration at half of the fitted maximal effect; on activity change, negative = inhibition: on the % scale 0 is the no-effect control and ±100 the full control effect
Procedure, shortened: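 Competitive displacement of profluorescent 1-aminoanthracene (1-AMA, 50% saturated solution in PBS) from 10 uM horse-spleen apoferritin. Compounds incubated 10 min at room temperature; fluorescence read at 380 nm excitation/535 nm emission, normalized to free 1-AMA and complex, fitted with four-parameter Hill equation.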

[5] = molecular target: Transient receptor potential cation channel subfamily V member 1 (Homo sapiens) (UniProt Q8NER1); assay: HTS Assay for Compounds that Act as Enhancers of the Vanilloid Receptor 1 (AID 488979); details: TRPV1-expressing cells, enhancer of channel activity; series mostly up to 41.7 µM; further: 0% is about no effect
Procedure, shortened: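 TRPV1 cells loaded with Fluo-8 calcium dye; compound added and Ca2+ signal (ex 480/em 520 nm) followed 3 min, then capsaicin at EC20 added and read 2 more min to detect enhancement.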

[6] = Cell Viability - LYMP2-005 (AID 967); details: LYMP2-005 lymphoblastoid cell viability; series mostly up to 92.2 µM;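 further: plate controls were DMSO only for no effect and 92 µM tetraoctylammonium bromide control for full effect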
Procedure, shortened: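 CellTiter-Glo luminescence (cellular ATP) read-out; LYMP2-005 lymphoblastoid cells, 2500/well, 5 h pre-incubation, then 24 h compound exposure at 37 C in complete medium. Tetraoctylammonium bromide positive control; AC50 by standard Hill fit.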

[7] = Cell Viability - LYMP2-002 (AID 977); details: LYMP2-002 lymphoblastoid cell viability, qHTS; series mostly up to 92.2 µM;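 further: plate controls were DMSO only for no effect and 92 µM tetraoctylammonium bromide for full effect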
Procedure, shortened: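 Human lymphoblastoid LYMP2-002 cells, 2500 per well, exposed to compounds for 24 h at 37 C in complete medium; viability read as intracellular ATP by CellTiter-Glo luminescence, AC50 from Hill fits.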

[8] = molecular target: Glucocorticoid receptor (Homo sapiens) (UniProt P04150); assay: qHTS assay for small molecule agonists of glucocorticoid receptor signaling (AID 588532; active means well fitted curve in the direction sought with a large enough effect in the signal ratio, with a control signal flat; the % refers to the signal ratio;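 further: 100% = dexamethasone at 0.1 µM and 0% = DMSO only wells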); details: HeLa MMTV-bla, beta-lactamase ratio, agonist, 18 h; stronger effect = higher value; percent of dexamethasone control, DMSO zero
Procedure, shortened: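 Cells were plated and rested 3-5 h at 37 C, compounds were added in titration and incubated 18 h, then CCF4 substrate was loaded for 2 h at RT before reading blue/green fluorescence. EC50 came from Hill-equation fitting.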

[9] = qHTS assay for small molecule antagonists of peroxisome proliferator-activated receptor delta signaling (AID 588535; active means well fitted inhibition curve with a large enough effect in the signal ratio, with a control signal flat, not every such curve was filed as active; the % refers to the signal ratio;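 on max response: cells co-treated with a PPAR-delta agonist as stimulator during compound exposure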); details: HEK293T PPARd-UAS-bla, beta-lactamase FRET ratio, 18 h; 460 nm channel
Procedure, shortened: (§1)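 Cells were seeded at 4000 per well in assay medium containing 2% charcoal/dextran FBS and held 5 hrs at 37 C. Compounds were then added for 18 hrs. CCF4 substrate was applied for 2 hrs at room temperature before fluorescence reading.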

[10] = molecular target: Peroxisome proliferator-activated receptor delta (Homo sapiens) (UniProt Q03181); assay: as above; details: HEK293T PPARd-UAS-bla, beta-lactamase FRET ratio, 18 h; series mostly up to 76.7 µM
Procedure, shortened: as §1

[11] = molecular target: Thyroid hormone receptor beta (Homo sapiens) (UniProt P10828); assay: qHTS assay for small molecule antagonists of thyroid hormone receptor beta signaling (AID 588547; active means well fitted inhibition curve with a large enough effect in the signal ratio, with a control signal flat, not every such curve was filed as active; the % refers to the signal ratio;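 further: cells stimulated with 0.4 nM T3 agonist during compound exposure; on the % scale 0 is the no-effect control and ±100 the full control effect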); details: TR-UAS-bla HEK293, beta-lactamase ratio, antagonist mode, 18 h
Procedure, shortened: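 TR-UAS-bla GripTite HEK293 cells in 2% charcoal/dextran FBS medium; compounds 0.59 nM to 92 uM with T3 at 0.4nM final, 18 h at 37 C. Beta-lactamase read by CCF4 fluorescence (460/530 nm); Hill fits gave IC50 and efficacy.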

[12] = molecular target: Peroxisome proliferator-activated receptor alpha (Homo sapiens) (UniProt Q07869); assay: qHTS assay for small molecule agonists of the peroxisome proliferator-activated receptor alpha (PPARalpha) signaling pathway (AID 651778); details: PathHunter PPARalpha complementation, chemiluminescence, 6 h; stronger effect = higher value; further: % of control where 0% means no effect
Procedure, shortened: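 Enzyme-fragment complementation assay in which ligand-bound PPARalpha translocates and forms an active enzyme that generates chemiluminescence. Cells were plated overnight, exposed to compound for 6 hr at 37 C, and then given detection reagent for 60 min at room temperature.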

[13] = Cell Viability - Mesenchymal (AID 546); details: mesenchymal cells viability, qHTS; series mostly up to 91.7 µM;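 further: cells exposed to compound for 40 hours before reading; 0% = DMSO only and -100% = 100 µM tamoxifen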
Procedure, shortened: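 Human kidney mesenchymal cells from normal renal glomeruli, 1000 cells/well, rested 5 hr at 37 °C, then treated 40 hr at 37 °C in complete medium. Cellular ATP read by CellTiter-Glo luminescence; AC50 from Hill-equation fits.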

[14] = Cell Viability - LYMP2-001 (AID 921); details: LYMP2-001 lymphoblastoid cell viability; series mostly up to 92.2 µM;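 further: 0% = DMSO only and full inhibition = tetraoctylammonium bromide control wells; nearly all actives have a fitted effect of over 70% in size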
Procedure, shortened: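 Human lymphoblastoid cells (Coriell), 2500 per well, were preincubated 5 hr at 37 C, then exposed to compounds in complete medium for 24 hr at 37 C. Cellular ATP was read by CellTiter-Glo luminescence; AC50 from Hill fits of concentration-response data.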

[15] = Cell Viability - LYMP1-003 - Assay at 40 hr (AID 964); details: LYMP1-003 lymphoblastoid viability; series mostly up to 92.2 µM; further: on the % scale 0 is the no-effect control and ±100 the full control effect; nearly all actives have a fitted effect of over 60% in size
Procedure, shortened: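 Human lymphoblastoid LYMP1-003 cells, 2500/well in complete medium, rested 5 hr at 37 C, then exposed to compounds for 40 hr at 37 C. Viability read as intracellular ATP by CellTiter-Glo luminescence; AC50 from Hill fits of concentration-response data.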

[16] = Cell Viability - LYMP2-017 (AID 972); details: LYMP2-017 lymphoblastoid cell viability; series mostly up to 92.2 µM; further: on the % scale 0 is the no-effect control and ±100 the full control effect; nearly all actives have a fitted effect of over 55% in size
Procedure, shortened: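 Human lymphoblastoid cells (2500/well) were seeded in complete medium, held 5 hr at 37 C, then exposed to compounds for 24 hr at 37 C. Intracellular ATP was read by CellTiter-Glo luminescence after 30 min at room temperature, with AC50 values from Hill-equation fits.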

[17] = Cell Viability - LYMP2-010 (AID 981); details: LYMP2-010 lymphoblastoid cell viability, qHTS; series mostly up to 92.2 µM; further: on the % scale 0 is the no-effect control and ±100 the full control effect; nearly all actives have a fitted effect of over 55% in size
Procedure, shortened: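 Human lymphoblastoid LYMP2-010 cells (2500/well) were preincubated 5 hr at 37 C, then exposed to compounds for 24 hr at 37 C in complete medium. Intracellular ATP was measured by CellTiter-Glo luminescence after 30 min at room temperature; AC50 from Hill-fitted concentration-response.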

[18] = Cell Viability - LYMP2-022 (AID 987); details: LYMP2-022 lymphoblastoid cell viability; series mostly up to 92.2 µM;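 further: 0% = DMSO alone and full effect = tetraoctylammonium bromide at 92 µM; nearly all actives have a fitted effect of over 55% in size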
Procedure, shortened: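 Human lymphoblastoid cells, 2500/well, preincubated 5 hr at 37 C, then exposed to compounds over a concentration range for 24 hr at 37 C in complete medium. Viability read as intracellular ATP by CellTiter-Glo luminescence after 30 min at room temperature; AC50 from Hill fits.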

[19] = Cell Viability - LYMP1-002 - Assay at 40 hr (AID 994); details: LYMP1-002 lymphoblastoid cell viability; series mostly up to 92.2 µM;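 further: 0% = DMSO only and full inhibition = 92 µM tetraoctylammonium bromide; nearly all actives have a fitted effect of over 60% in size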
Procedure, shortened: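 Human lymphoblastoid cells, 2500/well in complete medium, were preincubated 5 hr at 37 C, then exposed to compounds for 40 hr at 37 C. Intracellular ATP was read by CellTiter-Glo luminescence after 30 min at room temperature; AC50 from Hill-equation fits.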

[20] = qHTS assay for small molecule antagonists of the retinoid-related orphan receptor gamma (ROR-gamma) signaling pathway - cell viability counter screen (AID 720652; active means well fitted curve in the direction sought with a large enough effect in the repeat runs; an effect the other way counts as inactive or inconclusive;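 further: CHO reporter cells with doxycycline-induced ROR-gamma expression; compound exposure lasted 16 hr before ATP read; on the % scale 0 is the no-effect control and ±100 the full control effect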); details: RORgamma reporter cell line viability counter screen; series mostly up to 92.2 µM
Procedure, shortened: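 Counter screen in CHO cells carrying TET-inducible ROR-gamma and an ROR response element-luciferase reporter; cells plated 5 hr, compound pinned, doxycycline added, then 16 hr at 37 C. Viability read as intracellular ATP by CellTiter-Glo luminescence.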

Sequence of Rap guanine nucleotide exchange factor 4 (Homo sapiens) (Q8WZA2 whole entry, looked up): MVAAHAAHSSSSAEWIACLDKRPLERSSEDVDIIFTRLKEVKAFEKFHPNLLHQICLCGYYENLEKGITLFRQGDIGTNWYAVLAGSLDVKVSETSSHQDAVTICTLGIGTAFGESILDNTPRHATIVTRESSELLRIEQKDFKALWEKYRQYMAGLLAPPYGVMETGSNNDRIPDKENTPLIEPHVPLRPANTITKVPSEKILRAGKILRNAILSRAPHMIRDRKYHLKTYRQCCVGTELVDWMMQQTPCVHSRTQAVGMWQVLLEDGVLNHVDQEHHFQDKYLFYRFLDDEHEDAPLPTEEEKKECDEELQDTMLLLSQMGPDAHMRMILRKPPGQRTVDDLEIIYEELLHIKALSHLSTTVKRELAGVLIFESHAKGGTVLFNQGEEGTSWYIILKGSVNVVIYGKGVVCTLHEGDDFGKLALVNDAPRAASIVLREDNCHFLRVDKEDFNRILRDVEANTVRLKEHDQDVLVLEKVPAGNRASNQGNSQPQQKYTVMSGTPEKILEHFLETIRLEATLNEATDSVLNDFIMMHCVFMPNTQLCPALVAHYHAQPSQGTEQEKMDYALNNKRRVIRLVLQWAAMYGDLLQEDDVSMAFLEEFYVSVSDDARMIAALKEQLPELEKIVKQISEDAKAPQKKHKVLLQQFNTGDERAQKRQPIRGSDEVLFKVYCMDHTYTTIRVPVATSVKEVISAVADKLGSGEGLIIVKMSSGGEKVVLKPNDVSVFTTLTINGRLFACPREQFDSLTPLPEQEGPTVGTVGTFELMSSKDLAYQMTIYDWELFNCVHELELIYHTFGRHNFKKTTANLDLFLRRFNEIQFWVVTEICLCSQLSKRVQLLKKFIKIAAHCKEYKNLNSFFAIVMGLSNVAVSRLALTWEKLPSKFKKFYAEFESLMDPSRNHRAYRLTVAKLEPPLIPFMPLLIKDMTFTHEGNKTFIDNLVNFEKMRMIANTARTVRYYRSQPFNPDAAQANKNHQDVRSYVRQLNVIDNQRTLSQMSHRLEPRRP
Sequence of DNA repair nuclease/redox regulator APEX1 (Homo sapiens) (P27695 whole entry, looked up): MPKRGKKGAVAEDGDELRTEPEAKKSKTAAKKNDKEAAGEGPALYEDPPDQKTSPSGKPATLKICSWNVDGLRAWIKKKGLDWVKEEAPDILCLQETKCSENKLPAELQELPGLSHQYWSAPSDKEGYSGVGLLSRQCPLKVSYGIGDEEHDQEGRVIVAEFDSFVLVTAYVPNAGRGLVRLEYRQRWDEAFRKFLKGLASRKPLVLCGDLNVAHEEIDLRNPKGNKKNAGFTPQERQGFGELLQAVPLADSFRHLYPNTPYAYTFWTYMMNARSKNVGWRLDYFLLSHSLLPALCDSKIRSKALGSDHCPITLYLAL
Sequence of Thyroid hormone receptor beta (Homo sapiens) (P10828 whole entry, looked up): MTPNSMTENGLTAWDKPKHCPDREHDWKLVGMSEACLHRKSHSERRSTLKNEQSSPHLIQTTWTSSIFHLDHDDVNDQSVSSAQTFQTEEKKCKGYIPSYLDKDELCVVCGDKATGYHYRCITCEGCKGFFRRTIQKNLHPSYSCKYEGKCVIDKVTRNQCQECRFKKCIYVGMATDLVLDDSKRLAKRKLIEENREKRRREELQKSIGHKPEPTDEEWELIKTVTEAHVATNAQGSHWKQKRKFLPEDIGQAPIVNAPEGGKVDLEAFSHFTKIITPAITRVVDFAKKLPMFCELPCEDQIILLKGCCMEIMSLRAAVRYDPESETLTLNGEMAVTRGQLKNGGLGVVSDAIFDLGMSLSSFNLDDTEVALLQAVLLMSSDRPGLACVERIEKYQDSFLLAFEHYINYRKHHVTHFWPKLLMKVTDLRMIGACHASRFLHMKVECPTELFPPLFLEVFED
Sequence of Rap guanine nucleotide exchange factor 3 (Homo sapiens) (O95398 whole entry, looked up): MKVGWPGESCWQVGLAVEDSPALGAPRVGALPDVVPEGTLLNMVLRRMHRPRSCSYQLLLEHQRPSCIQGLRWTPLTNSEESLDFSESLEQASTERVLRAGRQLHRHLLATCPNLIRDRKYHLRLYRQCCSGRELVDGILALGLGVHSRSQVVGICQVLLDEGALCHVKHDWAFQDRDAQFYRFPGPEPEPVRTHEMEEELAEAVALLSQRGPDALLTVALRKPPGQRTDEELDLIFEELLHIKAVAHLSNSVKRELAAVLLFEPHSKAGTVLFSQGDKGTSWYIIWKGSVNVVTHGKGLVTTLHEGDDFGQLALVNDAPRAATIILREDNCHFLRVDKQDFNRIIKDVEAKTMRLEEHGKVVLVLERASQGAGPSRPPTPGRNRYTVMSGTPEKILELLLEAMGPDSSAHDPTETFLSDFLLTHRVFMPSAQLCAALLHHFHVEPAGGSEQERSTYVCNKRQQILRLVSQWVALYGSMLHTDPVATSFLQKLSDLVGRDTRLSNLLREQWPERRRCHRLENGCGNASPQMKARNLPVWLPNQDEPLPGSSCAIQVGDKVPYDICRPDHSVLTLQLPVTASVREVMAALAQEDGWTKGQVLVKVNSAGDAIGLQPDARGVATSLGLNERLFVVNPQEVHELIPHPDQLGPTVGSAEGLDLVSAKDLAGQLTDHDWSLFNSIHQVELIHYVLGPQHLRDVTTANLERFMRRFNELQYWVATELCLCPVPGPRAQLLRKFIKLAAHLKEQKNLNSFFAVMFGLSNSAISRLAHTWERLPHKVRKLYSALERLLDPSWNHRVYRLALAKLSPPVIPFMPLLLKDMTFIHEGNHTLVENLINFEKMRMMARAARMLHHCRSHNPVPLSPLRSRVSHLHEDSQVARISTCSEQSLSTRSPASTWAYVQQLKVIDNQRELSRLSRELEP
Sequence of Glucocorticoid receptor (Homo sapiens) (P04150 whole entry, looked up): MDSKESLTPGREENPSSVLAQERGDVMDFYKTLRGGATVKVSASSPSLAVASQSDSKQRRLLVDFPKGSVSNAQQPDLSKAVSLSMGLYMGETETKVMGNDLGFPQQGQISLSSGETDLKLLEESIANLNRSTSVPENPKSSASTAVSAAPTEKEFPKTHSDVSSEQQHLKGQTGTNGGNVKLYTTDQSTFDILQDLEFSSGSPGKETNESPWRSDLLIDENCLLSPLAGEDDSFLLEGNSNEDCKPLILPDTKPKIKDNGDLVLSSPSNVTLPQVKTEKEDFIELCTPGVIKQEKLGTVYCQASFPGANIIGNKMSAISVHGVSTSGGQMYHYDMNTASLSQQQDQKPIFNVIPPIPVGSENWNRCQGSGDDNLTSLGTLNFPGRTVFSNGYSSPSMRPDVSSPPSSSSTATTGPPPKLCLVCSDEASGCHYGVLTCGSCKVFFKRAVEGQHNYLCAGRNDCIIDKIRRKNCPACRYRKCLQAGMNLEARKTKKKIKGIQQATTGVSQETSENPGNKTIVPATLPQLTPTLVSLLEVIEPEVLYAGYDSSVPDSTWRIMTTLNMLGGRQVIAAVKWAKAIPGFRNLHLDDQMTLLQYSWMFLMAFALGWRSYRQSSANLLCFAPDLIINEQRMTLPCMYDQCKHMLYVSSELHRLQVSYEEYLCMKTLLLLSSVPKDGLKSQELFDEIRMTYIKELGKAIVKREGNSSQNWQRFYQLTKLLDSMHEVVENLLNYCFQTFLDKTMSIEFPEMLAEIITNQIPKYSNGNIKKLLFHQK
Sequence of Transient receptor potential cation channel subfamily V member 1 (Homo sapiens) (Q8NER1 whole entry, looked up): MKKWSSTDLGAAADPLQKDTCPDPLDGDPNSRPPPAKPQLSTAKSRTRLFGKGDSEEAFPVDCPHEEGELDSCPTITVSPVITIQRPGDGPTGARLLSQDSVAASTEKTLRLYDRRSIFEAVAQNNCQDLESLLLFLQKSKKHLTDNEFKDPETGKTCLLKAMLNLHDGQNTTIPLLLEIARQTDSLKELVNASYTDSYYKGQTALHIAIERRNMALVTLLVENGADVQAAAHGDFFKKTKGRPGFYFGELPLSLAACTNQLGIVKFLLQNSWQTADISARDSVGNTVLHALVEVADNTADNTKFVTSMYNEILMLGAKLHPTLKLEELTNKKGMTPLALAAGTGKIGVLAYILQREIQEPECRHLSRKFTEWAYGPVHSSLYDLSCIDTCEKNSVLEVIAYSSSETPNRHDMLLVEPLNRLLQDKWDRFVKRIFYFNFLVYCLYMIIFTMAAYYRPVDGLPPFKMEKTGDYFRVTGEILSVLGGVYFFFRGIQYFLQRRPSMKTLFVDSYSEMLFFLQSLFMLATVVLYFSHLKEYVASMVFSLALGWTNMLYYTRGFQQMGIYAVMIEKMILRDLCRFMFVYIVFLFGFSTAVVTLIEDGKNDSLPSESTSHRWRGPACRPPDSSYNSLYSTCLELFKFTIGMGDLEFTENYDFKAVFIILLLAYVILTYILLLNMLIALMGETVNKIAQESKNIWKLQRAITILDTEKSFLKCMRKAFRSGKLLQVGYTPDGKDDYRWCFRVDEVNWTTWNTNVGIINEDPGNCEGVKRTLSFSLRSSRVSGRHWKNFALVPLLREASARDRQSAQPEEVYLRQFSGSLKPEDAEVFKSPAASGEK
Sequence of Ferritin light chain (Equus caballus) (P02791 2-175 limits assumed): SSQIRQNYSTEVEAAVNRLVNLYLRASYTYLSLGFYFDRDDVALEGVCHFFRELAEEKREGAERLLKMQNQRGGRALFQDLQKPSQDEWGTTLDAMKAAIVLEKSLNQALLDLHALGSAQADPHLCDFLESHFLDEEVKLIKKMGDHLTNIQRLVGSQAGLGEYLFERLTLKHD
Sequence of Peroxisome proliferator-activated receptor alpha (Homo sapiens) (Q07869 whole entry, looked up, the tested form may be a part): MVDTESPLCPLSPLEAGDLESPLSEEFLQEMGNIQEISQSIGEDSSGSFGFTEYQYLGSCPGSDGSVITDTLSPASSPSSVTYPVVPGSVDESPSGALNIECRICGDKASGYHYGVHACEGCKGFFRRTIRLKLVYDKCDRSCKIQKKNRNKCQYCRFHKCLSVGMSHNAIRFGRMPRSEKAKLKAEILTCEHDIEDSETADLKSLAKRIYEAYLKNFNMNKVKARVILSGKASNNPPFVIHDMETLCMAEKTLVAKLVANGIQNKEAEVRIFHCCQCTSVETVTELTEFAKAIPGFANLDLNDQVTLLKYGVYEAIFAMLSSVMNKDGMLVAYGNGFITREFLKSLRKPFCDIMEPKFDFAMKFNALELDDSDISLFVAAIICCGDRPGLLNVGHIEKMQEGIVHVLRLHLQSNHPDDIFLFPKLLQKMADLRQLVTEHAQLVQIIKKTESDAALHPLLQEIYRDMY

CCOC(=O)c1[nH]c2ccc(OC)cc2c1C(SCC(=O)O)c1ccc(C(F)(F)F)cc1 (centres undefined)
inactive: activation [1] 2.9% [at 17.1 µM, percent relative to cAMP agonist control] | activity change, negative = inhibition [2] -0.779% [at 30.8 µM]

Nc1ccc(Cl)cc1C(=O)c1ccccc1Cl
inactive: activation [1] 8.81% [at 17.1 µM, percent relative to cAMP agonist control] | activity change, negative = inhibition [2] -0.237% [at 30.8 µM]

Oc1cc2c(cc1O)[C@H]1c3ccccc3CNC1CC2 (some centres undefined)
inactive: Potency [3] | Potency [4] | outcome [5]

C[C@H]1CCCC(=O)CCC/C=C/c2cc(O)cc(O)c2C(=O)O1
inactive: Potency [6] | Potency [7]

FC(F)(F)c1cccc(C2NCc3ccccc3-n3cccc32)c1 (centres undefined)
inactive: activation [1] 12.8% [at 17.1 µM, percent relative to cAMP agonist control] | activity change, negative = inhibition [2] -3.38% [at 30.8 µM]

Cc1cccc(CN2C(=O)CN=C(c3ccccc3)c3cc(Cl)ccc32)c1
inactive: Potency [1]

Cc1cc(/C=C2/C(=O)NC(=O)N(Cc3ccco3)C2=O)c(C)n1-c1ccccc1
inactive: outcome [2]

C[C@]12CC[C@H](OS(=O)(=O)O)CC1=CCC1C2CC[C@]2(C)C(=O)CC[C@@H]12 (some centres undefined)
inactive: Potency [3] | Potency [4] | outcome [5]

C[C@]12CC[C@@H](O)CC1CCC1C2CC[C@]2(C)C(=O)CC[C@@H]12 (some centres undefined)
inactive: Potency [3] | outcome [5]

N.N.N.N.N.N.N.N.N.N.N.N.N.N.O.O.[Cl-].[Cl-].[Cl-].[Cl-].[Cl-].[Cl-].[Ru].[Ru].[Ru]
active: Potency [4] 25.1 µM

O=C(O)C1C2CCC(O2)C1C(=O)O (centres undefined)
inactive: Potency [3] | Potency [4] | outcome [5] | activation [8] -13.9% | Potency [10] | activity change % (negative = inhibition) [11] -12% | max response [12] -0.146%
16.5%: max response [9]

Nc1c(Br)cc2c3c(cccc13)-c1ccccc1-2
inactive: activation [1] 8.9% [at 17.1 µM, percent relative to cAMP agonist control] | activity change, negative = inhibition [2] 16.7% [at 30.8 µM]

C[C@@H]1O[C@@H](O[C@H]2C[C@@H](O)[C@]3(CO)[C@H]4[C@H](O)C[C@]5(C)[C@@H]([C@@H]6COC(=O)C6)CC[C@]5(O)[C@@H]4CC[C@]3(O)C2)[C@H](O)[C@H](O)[C@H]1O
inactive: Potency [3] | Potency [4] | outcome [5]

COC1=CC(=O)O[C@@H](/C=C/c2ccc3c(c2)OCO3)C1
inactive: outcome [13] | Potency [14] | Potency [15] | Potency [6] | Potency [16] | Potency [7] | Potency [17] | Potency [18] | Potency [19] | activation [8] -3.44% | Potency [10] | activity change % (negative = inhibition) [11] 4.69% | max response [12] -0.53% | Potency [20]
27.2%: max response [9]

COC1=CC(=O)OC(CCc2ccccc2)C1 (centres undefined)
inactive: outcome [13] | Potency [14] | Potency [15] | Potency [16] | Potency [7] | Potency [17] | Potency [18] | Potency [19] | activation [8] -4.92% | activity change % (negative = inhibition) [11] 3.59% | max response [12] -9.22% | Potency [20]
